What all share (format): functional
The target in assay [1] is Solute carrier family 2, facilitated glucose transporter member 1 (Homo sapiens) (UniProt P11166). The experiment in a line: ST_JUDE_LEISH: Cytotoxicity at 2uM final concentration against transgenic Leishmania Mexicana promastigotes LmGLUT1 that are glucose transport deficient and complemented with the human glucose transporter GLUT1. Activity is measured by DNA content using SYBR green in vitro.

The target in assay [2] is Hexose transporter 1 (Plasmodium falciparum) (UniProt O97467). The experiment in a line: ST_JUDE_LEISH: Cytotoxicity at 2uM final concentration against transgenic Leishmania Mexicana promastigotes LmPfHT that are glucose transport deficient and complemented with the Plasmodium falciparum hexose transporter. Activity is measured by DNA content using SYBR green in vitro.

Assay [3] deals with Glucose transporter (Leishmania mexicana) (UniProt O61059). The experiment in a line: ST_JUDE_LEISH: Cytotoxicity at 2uM final concentration against transgenic Leishmania Mexicana promastigotes LmGT2 that are glucose transport deficient and complemented with the L. Mexicana glucose transporter 2. Activity is measured by DNA content using SYBR green in vitro.

Sequence of Solute carrier family 2, facilitated glucose transporter member 1 (Homo sapiens) (P11166 whole entry): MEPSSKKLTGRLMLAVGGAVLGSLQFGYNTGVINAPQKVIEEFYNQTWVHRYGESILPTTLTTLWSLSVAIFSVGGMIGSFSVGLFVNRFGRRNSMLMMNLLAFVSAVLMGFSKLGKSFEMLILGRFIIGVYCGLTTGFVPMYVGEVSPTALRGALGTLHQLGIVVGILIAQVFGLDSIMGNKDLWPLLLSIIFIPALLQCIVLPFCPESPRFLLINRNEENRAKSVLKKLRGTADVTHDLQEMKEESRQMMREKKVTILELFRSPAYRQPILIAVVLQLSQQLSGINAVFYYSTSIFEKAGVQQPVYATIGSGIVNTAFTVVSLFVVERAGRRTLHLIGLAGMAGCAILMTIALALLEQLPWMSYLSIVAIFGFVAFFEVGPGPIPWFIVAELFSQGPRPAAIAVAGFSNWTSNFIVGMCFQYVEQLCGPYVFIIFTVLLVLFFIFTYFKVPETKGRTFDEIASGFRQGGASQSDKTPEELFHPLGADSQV

Regarding `CCN(CCO)CCCC(C)Nc1ccnc2cc(Cl)ccc12` (stereo not drawn), the inhibition (commonly the relative decrease from the control value, in per cent) in assay [1] was found to be 7%; in assay [2] it was 7.44%; in assay [3], 6.05%.
Turning to `O=C(NCc1ccccc1)Nc1ccc(-c2ccc(-c3nc4cc(C(F)(F)F)ccc4[nH]3)cc2)cc1`, the inhibition in assay [1] worked out at 2.91%; in assay [2], 4.48%; in assay [3], 0.55%.
In the case of `CNc1nc(Nc2ccccc2C)nc2ccccc12`, the inhibition was found to be 33.8% in assay [1], 34.3% in assay [2] and 18.3% in assay [3].
For `Cc1ccc(Cn2ncc(N3CCC(N)CC3)c(Cl)c2=O)cc1NC(=O)Nc1ccc(-c2ccccc2)cc1`, the inhibition in assay [1] was found to be 14.2%; in assay [2], 12.3%; in assay [3], 11.9%.
As for `N#Cc1ccc(-c2ccc(C(=O)Nc3ccc4c(c3)CCN(C3CCC3)CC4)nc2)cn1`, the inhibition came to 7.75% in assay [1], 7.17% in assay [2] and 5.21% in assay [3].
On the same counts, the results for `Cc1cccc2nc(-c3ccc(-c4cccc(NC(=O)C(C)CN(C)C)c4)cc3)[nH]c12` (stereo not drawn) are 8.52%, 7.83% and 3.93%.
On the same counts, the results for `O=C(Nc1cccc([N+](=O)[O-])c1)Nc1cccc(C(F)(F)F)c1` are 1.48%, 1.8% and 2.9%.
With `Cc1noc(-c2ccccc2)c1NC(=O)N1CCN(CCCCCCNC(=O)/C=C/c2ccc(Cl)c(Cl)c2)CC1`, the values for the inhibition in assay [1], in assay [2] and in assay [3] were -2.35%, 0.35% and -1.3%, respectively.
Regarding `Cc1c(Cc2ccccc2Cl)cnc2nc(N)nc(N)c12`, the inhibition in assay [1] was 18.9%; in assay [2] it was 37.5%; in assay [3], 24.1%.
Consider `Nc1c2c(nc3ccccc13)C(=Cc1ccc(O)cc1)CCC2`, for which the inhibition came out at 5.91% in assay [1], 8.35% in assay [2] and 2.9% in assay [3].
As to `Cc1ccc(-n2nc(-c3ccccc3)c3cc(C(=O)NCCN)sc32)cc1`, the inhibition is -2.29% in assay [1], -1.78% in assay [2] and -6.61% in assay [3].
In the case of `N#CCCN1CCN(Cc2cccc(-c3ccc(-c4nc5ccccc5[nH]4)s3)c2)CC1`, the values for the inhibition in assay [1], in assay [2] and in assay [3] were -1.29%, -2.37% and -0.4%, respectively.
Consider `O=C(Nc1ccc(-c2ccc(-c3nc4ccccc4[nH]3)s2)cc1)Nc1ccc(F)c(F)c1F`, for which the inhibition in assay [1] was 0.57%; in assay [2] it was -1.5%; in assay [3], -0.77%.
With `CCN(CC)CCCC(C)Nc1c(-c2ccc(Br)cc2)cnc2ccccc12` (stereo not drawn), the inhibition in assay [1] stood at 57.5%; in assay [2] it was 14.4%; in assay [3], 3.73%.
Consider `CCCCCC(C)C(C)c1cc(OC(N)=O)c2c(c1)OC(C)(C)C=C2c1ccncc1` (stereo not drawn), for which the inhibition was -3.81% in assay [1], -1.09% in assay [2] and -1.38% in assay [3].
Take `O=C(NC1CC1)c1cnc(N2CCC(OCc3ccccc3)CC2)c(Cl)c1`: the inhibition in assay [1] was 1.59%; in assay [2], 3.18%; in assay [3] it was -1.03%.
With `N#Cc1ccc(C=NNc2nc3ccccc3[nH]2)cc1`, the values for the inhibition in assay [1], in assay [2] and in assay [3] were 3.61%, 1.98% and -0.11%, respectively.
As for `Fc1ccc(Nc2ccnc3cc(I)ccc23)c(Cl)c1`, the inhibition turned out to be 2.32% in assay [1], 2.73% in assay [2] and 1.47% in assay [3].
`CCCC(C)N(Cc1ccc(C(C)(C)C)cc1)C(=O)c1ccc(OC)cc1` (stereo not drawn): the results for the inhibition in assay [1], in assay [2] and in assay [3] were 9.4%, 10.6% and 7.03%, respectively.
Turning to `N#CC(c1cccc(Cl)c1)c1ccc2c(C(F)(F)F)cc(C(F)(F)F)nc2n1` (stereo not drawn), the inhibition in assay [1] worked out at 9.02%; in assay [2], 7.47%; in assay [3] it was 6.02%.
On the same counts, the results for `CC(=O)N(C)C1CCN(Cc2cccc(-c3ccc(-c4nc5cc(F)ccc5[nH]4)cc3)c2)C1` (stereo not drawn) are 3.46%, 2.4% and 3.15%.
On to `COc1ccc(C(=O)C2CCN(CCCCNC(=O)c3ccc(NC(=O)c4cc(Cl)cc(Cl)c4)cc3)CC2)cc1`, for which the inhibition was 3.02% in assay [1], 4.08% in assay [2] and 2.05% in assay [3].
`O=[N+]([O-])c1cccc(CNCC2CCN(CCc3ccccc3)CC2)c1`: the inhibition in assay [1] is 2.35%; in assay [2] it was 1.86%; in assay [3] it was 2.16%.
With `CNC(=O)c1ccc2nc(C3CC3)n(CC3CCN(S(=O)(=O)c4cccc(Cl)c4)CC3)c2c1`, the inhibition is 1.69% in assay [1], 1.44% in assay [2] and 2.49% in assay [3].
With `CCCCOc1ccc(-n2c(Nc3ccccc3)nc3cc(S(N)(=O)=O)ccc32)cc1`, the values for the inhibition in assay [1], in assay [2] and in assay [3] were 11.4%, 8.64% and 7.09%, respectively.
On to `Cc1nnsc1C(=O)Nc1cccc(-c2ccc(-c3nc4cc(F)ccc4[nH]3)s2)c1`, for which the inhibition is 1.06% in assay [1], 0.37% in assay [2] and -2.44% in assay [3].
The matching figures for `CCCCCCN1CCC(NCc2ccc(C)cc2)CC1`: 12.6%, 16% and 17.6%.
The matching figures for `Cc1nc2c(c(C)nn2C(C)(C)C)c(C)c1CCC(=O)Nc1ccc(CN2CCCC2)cc1`: 9.93%, 6.16% and 5.29%.
For the compound `CCCCCCCN1CC[C@@H](CCC(O)c2ccnc3ccc(OC)cc23)[C@@H](CC)C1` (stereo partly drawn), the inhibition was -0.47% in assay [1], 0.63% in assay [2] and 0.73% in assay [3].
The matching figures for `CCN(CC)CCCN(CCCN(CC)CC)c1cc(C)nc(Nc2ccc3cc(Br)ccc3c2)n1`: 1.34%, 4.9% and 3.03%.
The matching figures for `COc1ccc2nccc([C@@H](O)CN3CCC(NC(=O)c4nc(Cl)c(Cl)c(N)c4Cl)CC3)c2c1`: -0.09%, -0.22% and 1.55%.
Take `CN(C)CCNc1cc(-c2cccnc2)nc(-c2ccncc2)n1`: the inhibition is -1.31% in assay [1], -1.16% in assay [2] and -1.09% in assay [3].
The matching figures for `COc1cc2nc(N3CCC(CNC(=O)c4ccc(-c5ccc(C#N)cc5C)cc4)CC3)nc(N)c2cc1OC`: 1.67%, 1.27% and 0.49%.
On the same counts, the results for `CC(Cc1ccc(NC(=O)c2ccc(NCCc3ccccc3)cc2)cc1)NCCc1cccc(Cl)c1` (stereo not drawn) are -0.04%, -0.81% and -1.31%.
Consider `Cc1[nH]c(C)c(-c2ccc(OCCn3cnc(Cl)c3Cl)cc2)c(=O)c1Br`, for which the inhibition is -1.35% in assay [1], -0.56% in assay [2] and -0.52% in assay [3].
As for `COc1ccc(CCN2CCC(Nc3nc4ccccc4n3CCc3ccc(OC)cc3)CC2)cc1`, the inhibition in assay [1] is 4.38%; in assay [2], -1.39%; in assay [3] it was 12.5%.
Consider `CC(=O)Nc1ccc(C(=O)Nc2ccc(-c3cccc(-c4nc5cccc(C)c5[nH]4)c3)cc2)cn1`, for which the inhibition was -3.82% in assay [1], -0.04% in assay [2] and -3.28% in assay [3].
For the compound `CCN(CC)CCNc1nc(C=Cc2ccc(Cl)cc2)nc2cc3ccccc3cc12`, the inhibition in assay [1] is -0.78%; in assay [2], -0.58%; in assay [3] it was -1.66%.
In the case of `CCCCNC(=O)[C@@H](NC(=O)c1ccc(O)c(-c2ccc(Cl)c(Cl)c2)c1)C(C)C`, the results for the inhibition in assay [1], in assay [2] and in assay [3] were 4.49%, 4.37% and 3.47%, respectively.
In the case of `CC(C)NCc1ccc(-c2ccc(CN3CCCC(c4ccccc4)C3)cc2)c(C(=O)NC2Cc3ccccc3C2)c1` (stereo not drawn), the figures for the inhibition in assay [1], in assay [2] and in assay [3] were 16.8%, 17.4% and 11%, respectively.
For the compound `OCC1CCN(Cc2cccc(C#Cc3cc4ncnc(Nc5ccc(OCc6cccc(F)c6)c(Cl)c5)c4s3)n2)CC1`, the results for the inhibition in assay [1], in assay [2] and in assay [3] were 14.1%, 8.82% and 9.61%, respectively.
As to `Cc1ccc2c(c1[N+](=O)[O-])N=NCC2Oc1ccccc1` (stereo not drawn), the inhibition in assay [1] worked out at 10.8%; in assay [2], 9.1%; in assay [3], 10.6%.
Regarding `CCOC(=O)CCCCOc1c(OC)cc(Cc2cnc(N)nc2N)cc1OC`, the inhibition in assay [1] came out at 6.18%; in assay [2] it was 6.88%; in assay [3] it was 6.09%.
On to `Cc1c(Cn2nc(Cl)c(N3CCNCC3)cc2=O)cccc1NC(=O)Nc1ccc(-c2ccccc2)cc1`, for which the figures for the inhibition in assay [1], in assay [2] and in assay [3] were -2.62%, -2.29% and -0.03%, respectively.
With `COc1ccc(Nc2ncc3c(-c4cccc(NC(=O)Cc5ccc(O)cc5)c4)c[nH]c3n2)cc1OC`, the inhibition was found to be 9.41% in assay [1], 5.77% in assay [2] and 8.19% in assay [3].
Take `CSc1ccc2ccccc2c1CCNCCCCNCCc1c(SC)ccc2ccccc12`: the inhibition in assay [1] was 68.9%; in assay [2], 96.1%; in assay [3], 81.6%.
On to `Cc1ccc(NC(=O)c2ccc(CN3CCCN(CCC(C)C)CC3)cc2)cc1F`, for which the inhibition was 7.11% in assay [1], 7.04% in assay [2] and 9.05% in assay [3].
For `Fc1ccc(CNc2ccc3ncc(-c4cccnc4)n3n2)cc1`, the inhibition in assay [1] stood at 2.61%; in assay [2], 2.21%; in assay [3], 0.67%.
For the compound `Nc1cccc(CNCc2cccc(-c3ccc(-c4nc5ccccc5[nH]4)s3)c2)c1`, the inhibition in assay [1] is 7.77%; in assay [2], 8.55%; in assay [3] it was 5.7%.
On the same counts, the results for `CCCC(C)N(Cc1ccc(C(C)(C)C)cc1)C(=O)c1cccc(C#N)c1` (stereo not drawn) are -1.28%, 0.07% and -1.38%.
With `Cc1cc(Nc2cccc(C(F)(F)F)c2)nc2ccc(NC(=O)c3ccc(=O)[nH]c3)cc12`, the inhibition was -0.79% in assay [1], -0.69% in assay [2] and -0.59% in assay [3].

Values taken from ChEMBL document CHEMBL3433997, “St. Jude Leishmania screening dataset” (2016).
